# Tau fibril FP – qHTS for Inhibitors of Tau Fibril Formation, Fluorescence Polarization. K18 P301L tau heparin fibrillization, Alexa594 FP, 6 h. AID 1468, 2008. hit rate 0.39% among 280,000. Potency, µM (series often up to 57.7 µM), inactives show at the highest dose activity, negative = inhibition, usual class: inhibitors. Microtubule-associated protein tau (Homo sapiens), P10636; further: potency means the concentration at half of the fitted maximal effect; nearly all actives have a fitted effect of over 55% in size
# Target sequence (P10636 561-689 P618L limits assumed): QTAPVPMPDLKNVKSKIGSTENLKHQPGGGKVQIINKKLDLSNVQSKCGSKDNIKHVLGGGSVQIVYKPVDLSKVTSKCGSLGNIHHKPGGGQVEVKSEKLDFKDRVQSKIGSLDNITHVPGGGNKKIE
#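 Read-out: fluorescence polarization of Alexa 594-labeled tau (0.24 uM), 555 nm excitation, 632 nm emission. Mixtures held 15 uM unlabeled K18 P301L, compound and 20 uM heparin, pH 7 acetate buffer, incubated 6 hr at 37 C.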
# Tau fibril ThT – qHTS for Inhibitors of Tau Fibril Formation, Thioflavin T Binding | Potency, µM (titrated, usually from 57.4 µM), for the others: at the top dose activity, negative = inhibition, usual class: inhibitors | hit rate 2.1% among 270,000 | Microtubule-associated protein tau (Homo sapiens), P10636 | recombinant tau K18 P301L, heparin-induced fibrillization, ThT fluorescence; further: potency means the concentration at half of the fitted maximal effect; nearly all actives have a fitted effect of over 55% in size
#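 Tau K18 P301L fragment (15 uM unlabeled plus 0.24 uM Alexa 594-labeled) in 100 mM sodium acetate pH 7 with compound, fibrillization induced by 20 uM heparin for 6 hr at 37 C. Thioflavin T (30 uM) added, fluorescence read after 1 hr (ex 450, em 510 nm).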
# FBPA coupling cs – qHTS Assay for Inhibitors of Fructose-1,6-bisphosphate Aldolase from Giardia Lamblia: Coupling assay counterscreen. activity change, negative = inhibition, % at 58.2 µM, hits read low. coupling enzyme system counterscreen, AmpLite Red fluorescence. hit rate 0.67% among 290,000. AID 2472, 2010; in the data active means activity change below about -30%
#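 Fluorescence at 525 nm excitation and 598 nm emission measured inhibition of the coupled detection system without aldolase. Compounds (at 57.5 uM final) were preincubated 10 min at room temperature with coupling enzyme reagent before a 20 min substrate/AmpLite Red step.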
# Sfp PPTase inh – qHTS Assay for Inhibitors of Bacillus subtilis Sfp phosphopantetheinyl transferase (PPTase). Biochemical Sfp PPTase activity, qHTS. Potency, µM, inactives show largest response in the series, negative = inhibition, hits mostly inhibitors. hit rate 3.5% among 310,000;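 further: the enzyme is Sfp with the accession as filed and its product quenches rhodamine fluorescence; potency means the concentration at half of the fitted maximal effect; 0% = enzyme reaction without inhibitor and -100% = no enzyme wells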
#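 Reaction rates are the 30-min fluorescence difference (ex 525, em 598 nm) in wells containing 15 nM Sfp, 5 uM rhodamine-CoA and 12.5 uM BHQ-2-YbbR at pH 7.6 with 10 mM MgCl2.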
# Tau fluor cs – Counterscreen qHTS for Inhibitors of Tau Fibril Formation, Fluorescence Polarization | Potency, µM (highest dose often 57.7 µM), for inactives: at the top dose activity change, negative = decrease | hit rate 0.93% among 280,000 | tau K18 P301L Alexa594 fluorescence, heparin fibrillization; further: potency means the concentration at half of the fitted maximal effect; nearly all actives have a fitted effect of over 55% in size
#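 Human tau K18 P301L (15 uM unlabeled, 0.24 uM Alexa 594-labeled) in 100 mM sodium acetate pH 7 with 20 uM heparin, 6 hr at 37 C. ThT 30 uM added, 1 hr ambient; Alexa 594 FP and total fluorescence read at 555/632 nm.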
# The depositor's hits bear a star; ? = inconclusive; . = no result shown; ! = not confirmed by another sample; [ ] = another dose, or the depositor's remark. In the library only some 5.2% were active in any assay of this set; here they are far more common. Unless noted, the call rests on the fitted dose curve; in most records, active means well fitted curve in the direction sought with a large enough effect; inconclusive means small, poorly fitted or top-dose-only effect, or another doubt; inactive means no such curve, though single readings can be large; an effect the other way counts as inactive or inconclusive. Unless noted, on the % scale 0 is the no-effect control and ±100 the full control effect.
SMILES,Tau fibril FP,Tau fibril ThT,FBPA coupling cs,Sfp PPTase inh,Tau fluor cs
CC(C)CCNC(=O)Nc1ccc2c(c1)N(Cc1ccccc1)C(=O)c1ccccc1S2,14µM*,10%,.,.,-24%
Cc1nn(CC(=O)Nc2ccc(C(C)C)cc2)c(=O)c2c(C)n(-c3ccc(Cl)cc3)nc12,-1%,3%,.,.,-2%
Fc1ccccc1Cc1cn2cc(-c3ccc(Cl)cc3)nc2s1,-13%,-3%,.,.,-7%
O=C(Cn1c(=O)n(Cc2nc(-c3ccccc3)no2)c(=O)c2cc3c(cc21)OCO3)Nc1ccccc1,28µM*,16%,.,.,-27%
COC(=O)CN1C(=O)C(O)(c2c(C)[nH]c3ccccc23)c2ccccc21 (stereo not drawn),2%,4%,.,.,6%
CCOc1ccc(-c2n[nH]c(C)c2Oc2ccccc2OC)c(O)c1,-10%,-5%,0,5%,?
CCOC(=O)c1nnc2c(-c3ccc(Cl)cc3)c(C)nn2c1C,3%,7.9µM*,.,.,-26%
CC(=O)c1cccc(NC(=S)Nc2cccc3ccccc23)c1,.,.,-3,-15%,.
CC1(C)SC(=Nc2ccccc2)N(S(=O)(=O)c2ccccc2)C1=O,-3%,-4%,0,34%,-2%
O=C(OCC(=O)N1CCN(C(=O)c2ccco2)CC1)c1cc(-c2ccco2)nc2ccccc12,4%,?,-1,-103%,-14%
CCc1ccc(NC(=O)Cn2c(=O)oc3cc(S(=O)(=O)N4CCCCCC4)ccc32)cc1,-14%,9%,.,.,-25%
COc1ccccc1/C=N/Nc1cc(N(C)C)nc(N(C)C)n1,9%,?,-31*,-8%,?
CCCC[C@]12Cc3ccccc3[C@H](O1)C1=C(O2)C(=O)c2ccccc2C1=O,.,.,0,12%,.
O=C(CSc1ncc(-c2ccccc2)[nH]1)Nc1cccc(Br)c1,?,?,.,.,16µM*[quencher]
COc1cc(NC(=O)NC(C)c2c(-n3cccc3)sc3c2CCN(C)C3)cc(OC)c1 (stereo not drawn),-12%,-15%,.,.,?
CCc1ccc(/C(C)=N\Nc2ccc([N+](=O)[O-])cc2)cc1,-4%,3.5µM*,-1,-1%,?
Cc1ccc(CN2C(=O)CC(c3ccc(Cl)cc3)c3c(C)nn(-c4nc(C)cc(C)n4)c32)cc1 (stereo not drawn),-8%,-4%,.,.,-7%
Cc1ccc(/C=N/c2sc3c(c2C#N)CCC3)s1,-4%,2µM*,-2,-7%,-25%
Oc1ccc(N2CCN(C(=S)NCCc3ccccc3)CC2)cc1,13%,14µM*,-1,11µM*,-27%
Cc1ccc(-c2nn(-c3cccc(F)c3)cc2CN(Cc2nccn2C)C(C)C)o1,-4%,-13%,2,40µM*,-5%
C/C(=N\Nc1cccc2cccnc12)c1ccc[nH]1,14%,4.5µM*,-2,-14%,?
CCN(CC)C(C)CN1c2ccccc2Sc2ccccc21 (stereo not drawn),11%,?,-3,-17%,20µM*[quencher]
O=c1[nH]c2ccccc2c2oc(CCl)nc12,?,?,-13,6.3µM*,-15%
CCC(Sc1nnc2c3ccccc3n(CC)c2n1)C(=O)Nc1ccc(NC(C)=O)cc1 (stereo not drawn),?,-15%,.,.,-25%
CCN1CCN(Cc2ccc(NC(=O)c3ccc(C)c(NC(=O)C(=O)c4c[nH]c5ccccc45)c3)cc2C(F)(F)F)CC1,?,-14%,-2,50µM*,-24%
SMILES,Tau fibril FP,Tau fibril ThT,FBPA coupling cs,Sfp PPTase inh,Tau fluor cs
Cc1c2cc(O)c(=O)cc-2oc2cc(O)c(O)cc12,10µM*,3.2µM*,-54*!,40µM*,10µM*[quencher]
CCOC(=O)c1cnc2ccccc2c1Nc1ccc(N2CCOCC2)cc1,1%,?,.,.,-27%
CCCc1ccc(OC(=O)c2ccc(O)cc2Cl)cc1,28µM*,?,5,1%,?
CCC(=O)NC1=C(Cl)C(=O)C(NC(=O)CC)=C(Cl)C1=O,3.5µM*,2µM*,-90*,0.56µM*,?
c1ccc2c(SCc3cn4ccccc4n3)nncc2c1,-9%,-9%,-9,45µM*,-7%
O=C(c1csnn1)N1CCC2(CC1)CCN(c1ccccn1)CC2,.,.,-6,4%,.
Cc1ccc(NC(=O)CN2C(=O)S/C(=C/c3ccc(-c4cccc(C(=O)O)c4)o3)C2=O)cc1,-1%,-16%,0,-17%,1%
CC[C@H](C)[C@H](NC(=O)[C@H](Cc1cnc[nH]1)NC(=O)[C@@H](NC(=O)[C@H](CCCNC(=N)N)NC(=O)[C@H](CCCCN)NC(=O)[C@H](CCCNC(=N)N)NC(=O)[C@H](CCCCN)NC(=O)[C@@H](N)CC(N)=O)[C@@H](C)CC)C(=O)NCC(=O)N1CCC[C@H]1C(=O)NCC(=O)N[C@@H](CCCNC(=N)N)C(=O)N[C@@H](C)C(=O)N[C@@H](Cc1ccccc1)C(=O)N[C@@H](Cc1ccc(O)cc1)C(=O)N[C@H](C(=O)N[C@H](C(=O)N[C@@H](CCCCN)C(=O)N[C@@H](CC(N)=O)C(=O)N[C@H](C(=O)N[C@H](C(=O)NCC(=O)N[C@H](C(=O)N[C@H](C(=O)N[C@@H](CS)C(=O)O)[C@@H](C)CC)[C@@H](C)O)[C@@H](C)CC)[C@@H](C)CC)[C@@H](C)O)[C@@H](C)O,.,.,0,-14%,.
C=CCN1C(=O)/C(=C\C=C2\N(C)c3ccccc3C2(C)C)SC1=S,-7%,?,5,-16%,17%
COCCCNC(=S)N1CCCN(c2nc3cc(C)c(C)cc3cc2C#N)CC1,-1%,?,-12,28µM*,-23%
CC(=O)N1CCN(c2nc3c(F)cc(F)cc3s2)CC1,-8%,-16%,.,.,-6%
CCCN(C(=O)Nc1cn(CC(C)C)c(=O)c2ccccc12)c1ccc(F)cc1,7%,0%,.,.,3%
Nc1c(C(=O)Nc2nc3ccccc3s2)sc2nc(-c3cccs3)ccc12,4%,?,9,?,13µM*[quencher]
CN(C)c1ccc(/C=C/c2cccc[n+]2[O-])cc1,2%,-4%,0,8%,-4%
CC1(C)Cc2nc3sc4c(SCC(=O)NCc5ccco5)ncnc4c3cc2CO1,?,?,5,?,-11%
Cn1c(=O)c(C(=O)COC(=O)c2cc(-c3ccco3)nc3ccccc23)c(N)n(CC2CC2)c1=O,-4%,?,0,22µM*,?
O=C1/C(=C\c2ccc(O)c(O)c2)SC(=S)N1Cc1ccccc1,.,.,-1,-19%,.
O=C(/C=C/c1ccc(O)cc1)c1ccc(NC2=C(N3CCCCC3)C(=O)c3ccccc3C2=O)cc1,?,7.9µM*,-46*,?,13µM*[quencher]
O=[N+]([O-])c1cc(CN2CCCC2)c2cccnc2c1O,-14%,16µM*,-35*,-2%,-23%
O=C(/C=C/c1ccco1)Nc1cccnc1,2%,4%,-6,25µM*,7%
c1ccc(CNc2cc(-c3cccnc3)ncn2)cc1,.,.,3,8%,.
